Results reported in PubChem BioAssay (Tox21).
“And” between values parts separate entries of the source, which are not always exact repeats. Equal values may be shown once. Records with an inconclusive call do not appear. Where a call stands in place of a potency, no number is given. Some compounds were tested as several samples or in several runs, with calls that do not always agree. The source made the active and inactive calls. Calls follow the shape of the full dose curve.

Assay: p53 small molecule agonists, cell-based qHTS assay: qHTS cell viability counter screen (AID 1963581); also: nearly all actives have a fitted effect of over 45% in size
Details: p53RE-bla HCT-116 viability, ATP luminescence, 16 h; series mostly up to 66 µM
Source text: National Center for Advancing Translational Sciences [NCATS]
Division of Preclinical Innovation [DPI]
U.S. Environmental Protection Agency [EPA]
National Institutes of Environmental Health Sciences [NIEHS]
National Toxicology Program [NTP]
U.S. Food and Drug Administration [FDA]
p53, a tumor suppressor protein, is activated following cellular insult, including DNA damage and other cellular stresses. The activation of p53 regulates cell fate by inducing DNA repair, cell cycle arrest, apoptosis, or cellular senescence. The activation of p53, therefore, is a good indicator of DNA damage and other cellular stresses. The CellSensor p53RE-bla HCT-116 cell line (Invitrogen) contains a stably integrated beta-lactamase reporter gene under control of the p53 response elements. The activation of the reporter gene under culture conditions can be detected by fluorescence intensity. This cell line was used to screen the Tox21 compound library in a 1536-well plate format and to identify agonists that activate the p53 signaling pathway. The cytotoxicity of the Tox21 compound library against the p53 RE-bla HCT-116 cell line was tested in parallel by measuring the intra cellular ATP content in the same wells.
Tox21 Assay Protocol Summary:
The p53RE-bla cells were dispensed at 4,000 cells/5 ul/well in 1536-well black wall/clear bottom plates using a Multidrop dispenser. After the assay plates were incubated at a 37 C/5% CO2 incubator for 5 hours, 23 nL of compounds dissolved in DMSO, positive controls or DMSO only was transferred to the assay plate by a pin tool. The plates were incubated at 37 C for 16 hours. After 1 uL of LiveBLAzerTM B/G FRET substrate was added using a Flying Reagent Dispenser, the plates were incubated at room temperature for 2 hours, and fluorescence intensity was measured by an Envision plate reader. For cell viability readout that measures cytotoxicity, 4 ul/well of CellTiter-Glo reagent was added into the assay plates using a Flying Reagent Dispenser. After 30 min incubation at room temperature, the luminescence intensity in the plates was measured using a ViewLux plate reader.
Potency is read from the fitted curve at half-maximal effect.

Structure (SMILES) | Potency
CNC(C)(C)Cc1ccccc1 | inactive
c1ccc(N2CCNCC2)cc1 | inactive
CC(Cl)Cl | inactive
O=C(O)C(Cl)Cl | inactive
CN(C)CCC#N | inactive
CNC(=O)N(C)c1nnc(C(C)(C)C)s1 | inactive
CNc1cnn(-c2cccc(C(F)(F)F)c2)c(=O)c1Cl | inactive
NC(=O)CCl | inactive
CN=C=O | inactive
CNC(=O)NC(O)C(Cl)(Cl)Cl (stereo not given) | inactive
Nc1ccccc1C(=O)OCC(O)CO (stereo not given) | inactive
CCCCC1C(=O)NC(=O)N(C2CCCCC2)C1=O (stereo not given) | inactive
NC1(c2ccccc2)CCCCC1 | inactive
CCOC(=O)C(O)(c1ccc(Cl)cc1)c1ccc(Cl)cc1 | inactive
O=S(=O)(O)O | inactive
N[C@@H](Cc1ccc(N(CCCl)CCCl)cc1)C(=O)O | inactive
COc1cc(OC)nc(Sc2cccc(Cl)c2C(=O)O)n1 | inactive
CCCC[n+]1ccc(C)cc1 | inactive
CN(C)C(=O)Nc1cccc(C(F)(F)F)c1 | inactive
CC1COC2(c3ccccc3Cl)c3cc(Cl)ccc3NC(=O)CN12 (stereo not given) | inactive

Structure (SMILES) | Potency
CCC[CH2][Sn]([Cl])([Cl])[CH2]CCC | 3.28 µM (active) and 4.08 µM (active)
Cc1cc(Cl)ccc1N=CN(C)C | inactive
CCCCOC(=O)CCC(=O)OCCCC | inactive
O=C1C=CC(=O)C=C1 | inactive
c1ccc(OP(Oc2ccccc2)Oc2ccccc2)cc1 | inactive
C[C@H]1C(=O)O[C@@H]2CCN3CC=C(COC(=O)[C@](C)(O)[C@]1(C)O)[C@H]23 | inactive
CCCCCCCCCCCCCCCC[n+]1ccccc1 | 45.8 µM (active) and inactive
Cc1ccc(N)c(N)c1 | inactive
CC1OC(C)OC(C)O1 (stereo not given) | inactive
N#CCCCl | inactive
CC(C)OC(=O)Nc1cccc(Cl)c1 | inactive
CC(COc1ccc(Oc2ccccc2)cc1)Oc1ccccn1 (stereo not given) | inactive
CN(C)N=O | inactive
O=c1[nH]c(=O)n(Cl)c(=O)n1Cl | inactive
N#CCCO | inactive
CC1CN1 (stereo not given) | inactive
CC(C)(N)Cc1ccccc1Cl | inactive
Cl/C=C/Cl | inactive
ClC1C(Cl)C(Cl)C(Cl)C(Cl)C1Cl (stereo not given) | inactive
N#Cc1ccccc1N | inactive
